# Source: PubChem BioAssay (The Scripps Research Institute Molecular Screening Center)
# FBW7 activator – FBW7 E3 ligase activators, primary screen, biochemical, AlphaScreen, human | AlphaScreen FBW7–phospho-cyclin E peptide binding, activator screen | normalized activity (activation), % at 26.1 µM | hit rate 0.13% among 650,000 | AID 1259310, 2017; in the data active = normalized activity above about 1.9%;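 also: purified mutant Fbw7 with reduced substrate affinity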
# TEAD-YAP block – TEAD-YAP interaction inhibition, primary screen, TEAD-YAP interaction inhibitor project, luminescence, HEK-TIYL cells; hit rate 1.4% among 640,000; inhibition, % at 9.12 µM; TEAD-Gal4/YAP UAS-luciferase luminescence; AID 1259422, 2018; in the data active = inhibition above about 32%;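 also: 0% = median of test compound wells and 100% = reference inhibitor wells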
# MITF primary – MITF inhibitors, primary screen, biochemical, AlphaScreen, human. Microphthalmia-associated transcription factor (Homo sapiens), O75030. inhibition, % at 2.6 µM. AID 1259374, 2018. AlphaScreen MITF homodimerization, bead proximity signal. hit rate 0.91% among 650,000; in the data active = inhibition above about 50%;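 also: 0% = vehicle wells with protein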
# Target sequence (O75030 whole entry, looked up): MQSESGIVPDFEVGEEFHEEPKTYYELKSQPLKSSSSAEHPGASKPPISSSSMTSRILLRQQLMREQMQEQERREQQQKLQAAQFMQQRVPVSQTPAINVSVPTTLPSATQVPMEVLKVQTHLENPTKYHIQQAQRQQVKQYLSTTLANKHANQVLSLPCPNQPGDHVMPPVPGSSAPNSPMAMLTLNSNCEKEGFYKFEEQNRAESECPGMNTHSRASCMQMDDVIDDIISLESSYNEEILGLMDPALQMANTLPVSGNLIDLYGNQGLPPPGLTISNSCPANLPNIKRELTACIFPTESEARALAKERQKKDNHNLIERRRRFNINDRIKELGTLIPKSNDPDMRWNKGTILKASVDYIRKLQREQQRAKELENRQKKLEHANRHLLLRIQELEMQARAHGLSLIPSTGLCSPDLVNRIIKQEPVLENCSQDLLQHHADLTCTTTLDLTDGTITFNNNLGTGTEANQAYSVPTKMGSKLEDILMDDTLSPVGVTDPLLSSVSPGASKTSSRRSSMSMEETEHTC
# GPR151 ag – activators of human GPR151, primary screen, cell-based, PathHunter beta-arrestin, luminescence. PathHunter beta-arrestin GPR151 cells. AID 1508602, 2020. G-protein coupled receptor 151 (Homo sapiens), Q8TDV0. activation, % at 11.2 µM. hit rate 1% among 650,000; in the data active = activation above about 4.9%;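 also: 0% = median of compound wells and 100% = cells with positive control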
# GPR151 confirm – GPR151 activators, triplicate retest, confirmation, cell-based, PathHunter beta-arrestin, luminescence. GPR151 PathHunter beta-arrestin cells, 90 min; % of EA-reagent control over plate median. shares compounds with GPR151 ag. activation, % at 11.2 µM. AID 1508609, 2020. 6,700 tested, under 10 active;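 active = mean percent activation across replicates above the confirmation screen cutoff of 4.91%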
# GPR119 ag – GPR119 activators in beta-arrestin cells, counter-screen for GPR151 activator project, cell-based, PathHunter beta-arrestin, luminescence, triplicate; shares compounds with GPR151 ag; 90 min; 0 = compound-well median, 100 = enzyme-acceptor control; activation, % at 11.2 µM; hit rate 0.3% among 6,700;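 active = mean percent activation in the counterscreen above 29.09%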;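 also: counterscreen on off-target GPR119 to flag nonselective hits from the GPR151 activator screen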
# Numbers without * were called inactive; / = not tested or not shown; ! = not confirmed by another sample. Shown are actives, neighbours in structure and some others; about 3.5% of the full set was active somewhere.
SMILES,FBW7 activator,TEAD-YAP block,MITF primary,GPR151 ag,GPR151 confirm,GPR119 ag
COC(=O)c1c(NC(=O)c2ccc(S(=O)(=O)N3CCCC(C)C3)cc2)sc2c1CCN(C(C)C)C2 (centres undefined),-0.1,-0.3,-14.6,0.5,/,/
Cc1c(N=Cc2ccccc2)cc([N+](=O)[O-])cc1[N+](=O)[O-],-0.1,4.6,-4.2,5.3*,-0.7,-6.5
CN1C(C(=O)c2ccccc2)=C(N2CCCCC2)c2ccccc2S1(=O)=O,-0.2,3.8,-0.7,8.1*,0.4,8.2
COc1ccc(/C(O)=C2/C(=O)C(=O)N(CCCO)C2c2cccc(Cl)c2)cc1F (centres undefined),-0.1,4.2,0.9,6.8*,0.7,12.2
COc1cccc(NC(=O)CSc2cn(CC(=O)N3CCC(C)CC3)c3ccccc23)c1,0.0,-1.3,15.4,5.1*,0.9,3.2
O=C(c1cccc(I)c1)N1CCN(c2ccccc2F)CC1,0.0,-4.5,5.4,2.5,/,/
CCCCCCCCn1cc(C)c(=O)n(C(C)(C)C)c1=O,-0.2,4.2,-2.9,0.8,/,/
CNC(=O)c1c(NC(=O)COc2cccc(C)c2C)sc2c1CCCC2,-0.1,-6.9,0.2,5.2*,0.1,0.7
CCOc1ccc(-n2c(=S)sc3c(=O)n(-c4ccc(C)cc4)c(SCC(=O)N4CCN(c5ccccc5OC)CC4)nc32)cc1,0.0,-2.6,21.0,-0.6,/,/
COc1ccc(CCC(=O)C(C)(C)OC(C)=O)cc1,0.9,0.1,2.6,1.2,/,/
CCCOc1ccc([N+](=O)[O-])cc1C=C1C(=O)NC(=S)NC1=O,-0.2,5.7,-0.2,5.1*,-0.1,-3.5
Cc1cc(Br)cc(Cl)c1OCCCNCCN(C)C,0.6,-4.4,-21.8,0.8,/,/
C/C(=N/NC(=O)c1cccs1)c1ccccc1Cl,0.1,-22.7,14.7,0.0,/,/
OCC1(Cc2ccccc2)CCN(Cc2cccc3c2OCO3)CC1,-0.1,-4.3,-3.2,5.0*,0.1,-3.2
Fc1cccc(-c2cc3nc4c(c(N5CCOCC5)n3n2)CCC4)c1,-0.3,0.3,6.9,6.7*,1.9,9.0
Cc1ccc2ccc(C(Nc3ccccn3)c3ccc(C)c(C)c3)c(O)c2n1 (centres undefined),0.0,10.2,9.3,-0.4,/,/
NC(=O)CCC(NC(N)=O)C(=O)O (centres undefined),0.4,7.4,15.6,0.1,/,/
O=[N+]([O-])c1ccc(-c2ccc(S(=O)(=O)N3CCOCC3)cc2)cc1,-0.1,8.9,3.1,5.6*,-1.1,-13.5
N#CC1=C(N)Oc2c(ccc3cccnc23)C1c1ccccc1Cl (centres undefined),-1.0,17.2,2.7,-2.1,/,/
O=C(O)CSc1nc(-c2ccccc2)cc(C(F)F)n1,-0.1,1.4,-2.8,-1.0,/,/
CCC(=O)NNC(=O)CSc1nc2cc3c(cc2cc1CC)OCCO3,0.1,-6.7,-2.3,-1.2,/,/
CC(=O)Nc1ccc(C2OC3=C(C(=O)CC(C)(C)C3)C(N)=C2C#N)cc1 (centres undefined),0.0,9.3,4.2,5.6*,1.4,-0.7
CCOC(=O)C1=C(C)N=c2s/c(=C\c3ccc(Br)o3)c(=O)n2C1c1ccc(OC(C)C)cc1 (centres undefined),-0.1,-7.2,13.8,5.0*,0.9,-7.0
Cc1cc2c(cc1C)C(c1cc([N+](=O)[O-])ccc1Cl)CC(=O)N2 (centres undefined),-0.1,-2.1,3.5,5.0*,1.9,9.9
CC1CC(C)CN(S(=O)(=O)c2ccc(C(=O)Nc3ccc(Cl)cc3)cc2)C1 (centres undefined),0.1,-15.6,4.6,4.1,/,/
SMILES,FBW7 activator,TEAD-YAP block,MITF primary,GPR151 ag,GPR151 confirm,GPR119 ag
CC(=O)Nc1ccnn1C1CCN(Cc2ccc(-c3ccccc3)cc2)CC1,0.2,-17.4,14.0,0.2,/,/
COC(=O)c1ccc(NC(=O)/C(=C\c2ccc(OC)c(OC)c2)NC(=O)c2ccc(Cl)cc2)cc1,0.1,1.0,3.7,7.8*,0.1,2.7
Cc1ccc(N=C2NC(=O)/C(=C\c3ccc(-c4ccc(Cl)c(C(=O)O)c4)o3)S2)cc1,-0.4,2.1,-3.1,-0.5,/,/
O=C(NCCO)c1cccc(N2C(=O)c3ccccc3C2=O)c1,-0.1,3.4,1.4,7.6*,-0.5,3.3
CCN1CCN(C(=O)CN(C)S(=O)(=O)c2ccc(Cl)cc2)CC1,-0.1,-1.4,8.1,19.8*,-0.3,-1.6
COc1cc2c(cc1NC(=O)c1ccoc1C)oc1ccccc12,0.0,-65.1,-5.6,5.2*,-0.3,3.3
O=C1c2cccnc2C(=O)N1Cc1ccc(S(=O)(=O)N2CCCc3ccccc32)cc1,-0.1,2.3,6.2,5.9*,0.3,-3.0
O=C(On1c(-c2ccc(F)cc2)nc2ccccc2c1=O)c1ccc(Cl)cc1,0.2,-3.1,3.5,5.1*,1.0,13.1
CC(C)C(=O)N1CCN(c2ccc([N+](=O)[O-])c(N3CCCCC3)c2)CC1,0.4,7.1,14.0,0.1,/,/
CC(C)c1ccc(NC(=O)C(c2ccccc2)N(C)C(=O)c2ccc(=O)[nH]c2)cc1 (centres undefined),-0.1,-6.8,1.0,8.7*,0.6,2.8
CCOC(=O)c1cnc2ccccc2c1NCCCN(C)C,0.2,-1.2,-3.4,-0.1,/,/
OCCNc1nc(Nc2ccncn2)nc2c1ncn2C1CCCCC1,0.2,-26.8,15.0,-0.9,/,/
Cc1nn(-c2ccccc2)c(Cl)c1C(=O)Nc1nnc(COc2ccccc2)s1,-0.2,10.8,-0.1,5.5*,1.5,7.5
CCOC(=O)c1ccc(NC(=O)CSc2nnc3[nH]c(=O)cc(C)n23)cc1,-0.1,18.2,3.2,-1.5,/,/
N#Cc1cc2c(ccc3ccccc32)oc1=N,-0.1,-4.3,-9.0,6.1*,-1.2,-13.1
O=C(COC(=O)C1CC(=O)N(c2ccc3ccccc3c2)C1)c1ccc([N+](=O)[O-])cc1 (centres undefined),0.5,-2.0,21.3,-0.4,/,/
CCC(=O)N1CCC[C@@H]2CN(C(=O)/C=C/c3cccs3)CC[C@H]21,0.1,-17.3,-1.8,5.6*,0.4,-2.4
Cc1nc(NCCC2=CCCCC2)c2c3c(sc2n1)CCCC3,-0.2,-37.5,0.5,-0.7,/,/
Cc1ccc(-n2c(-c3ccc4[nH]c(C)c(C)c4c3)n[nH]c2=S)cc1,-0.2,-27.0,8.4,5.5*,0.7,-3.7
COc1ccccc1C(=O)COC(=O)C1(C)CC1(Cl)Cl (centres undefined),0.1,-30.6,-2.2,7.6*,2.4,12.6
Cc1ccc(N2C(=O)CC(NC34CC5CC(CC(C5)C3)C4)C2=O)cc1 (centres undefined),0.0,-6.2,-0.5,-0.5,/,/
